The source made the active and inactive calls. How the source made its calls: active means hit-call score of the fitted dose curve at least 0.9, where 1 is the maximum; inactive means score below 0.9.
Assays:
[1] = ATG_GLI_CIS: Attagene CIS-FACTORIAL HepG2 Assay for human Zinc Finger Protein GLI1 (AID 2282945); conditions: HepG2, Attagene cis-factorial reporter mRNA, GLI element; actives raise or lower the signal
How it was run: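 Transiently transfected HepG2 cells report endogenous transcription factor activity via cis-element-driven reporter units. After 24 h compound exposure, reporter mRNA was measured by RT-PCR with capillary electrophoresis; bidirectional fitting against DMSO baseline.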

[2] = ATG_GRE_CIS: Attagene CIS-FACTORIAL HepG2 Assay for human Glucocorticoid Response Elements (GRE) (AID 2282947); conditions: HepG2 GRE cis-reporter, Attagene multiplex mRNA; actives raise or lower the signal
How it was run: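 Fluorescence intensity of reporter-specific cDNA fragments, separated by capillary electrophoresis, provides the signal. Constructs carry cis-regulating promoters in transiently transfected HepG2 liver cells; 24 h incubation; fitting is bidirectional against DMSO.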

[3] = ATG_ISRE_CIS: Attagene CIS-FACTORIAL HepG2 Assay for human Interferon Regulatory Factor 1 (IRF1) binding to an Interferon-Stimulated Response Element (ISRE) (AID 2282948); conditions: HepG2 ISRE cis-reporter (Attagene), mRNA transcription readout; actives raise or lower the signal
How it was run: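 Read-out: fluorescent RT-PCR products resolved by capillary electrophoresis, reporting endogenous transcription factor activity via ISRE-driven reporter mRNA in transfected HepG2 cells dosed for 24 h; gain or loss fitted relative to DMSO.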

[4] = ATG_M_32_CIS: Attagene CIS-FACTORIAL HepG2 Assay for M32 Transcription Factor (Internal Marker) (AID 2282949); conditions: HepG2 Attagene cis-factorial M32 reporter, mRNA; actives raise or lower the signal;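 further: background control marker of the multiplexed CIS panel rather than a real target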
How it was run: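 HepG2 transfectants (cis-regulated reporter transcription units) dosed 24 h. Reporter mRNA by RT-PCR plus CE, analysed as gain or loss relative to DMSO.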

[5] = ATG_M_06_CIS: Attagene CIS-FACTORIAL HepG2 Assay for M06 Transcription Factor (Internal Marker) (AID 2282950); conditions: HepG2 Attagene CIS-FACTORIAL M06 internal marker reporter; actives raise or lower the signal
How it was run: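 Cells (HepG2, transiently carrying cis-driven reporter units) receive chemical for 24 h before RNA isolation. Reporter cDNA is PCR-amplified, FAM-labelled by primer extension, HpaI-digested and sized on a capillary analyser.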

[6] = target: Hypoxia-inducible factor 1-alpha (Homo sapiens) (UniProt Q16665); assay: ATG_HIF1a_CIS: Attagene CIS-FACTORIAL HepG2 Assay for human Hypoxia Inducible Factor 1 (HIF1A) (AID 2282951); conditions: HepG2 Attagene cis-factorial HIF1a reporter transcription; actives raise or lower the signal
How it was run: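 HepG2 cells transiently transfected with multiplexed cis-promoter reporter units; reporter mRNA read 24 h after dosing by RT-PCR, 6-FAM primer-extension labelling, HpaI digestion and capillary electrophoresis. Bidirectional fit versus DMSO baseline.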

[7] = target: Hepatocyte nuclear factor 6 (Homo sapiens) (UniProt Q9UBC0); assay: ATG_HNF6_CIS: Attagene CIS-FACTORIAL HepG2 Assay for human Hepatocyte Nuclear Factor 6 (HNF6) (AID 2282952); conditions: HepG2 Attagene cis-factorial HNF6 reporter transcription; actives raise or lower the signal
How it was run: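 First, HepG2 cells were transfected with the multiplexed cis reporter library and dosed with chemical for 24 h. Next, RNA was reverse-transcribed, PCR-amplified and fluorescently labelled. Finally, HpaI-digested fragments were read by capillary electrophoresis.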

[8] = target: Heat shock factor protein 1 (Homo sapiens) (UniProt Q00613); assay: ATG_HSE_CIS: Attagene CIS-FACTORIAL HepG2 Assay for human Heat Shock Transcription Factor 1 (HSE) (AID 2282953); conditions: HepG2 HSE cis-reporter, Attagene RNA transcription; actives raise or lower the signal
How it was run: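 Liver-derived HepG2 cells carry transiently introduced multiple reporter units governed by cis promoters. Reporter RNA measured 24 h post-dose through reverse transcription, PCR amplification, fluorescent labelling and capillary electrophoresis, normalised to DMSO.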

[9] = ATG_MRE_CIS: Attagene CIS-FACTORIAL HepG2 Assay for human Metal Responsive Element (MRE) (AID 2282954); conditions: HepG2 MRE cis-reporter transcription, Attagene multiplex; actives raise or lower the signal
How it was run: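 Measured here is mRNA induction from an MRE cis-element reporter in HepG2 after 24 h, quantified by fluorescence of labelled RT-PCR products on capillary electrophoresis; gain- and loss-of-signal fits use DMSO as baseline.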

[10] = ATG_PBREM_CIS: Attagene CIS-FACTORIAL HepG2 Assay for human Phenobarbital-responsive Enhancer Module (PBREM) (AID 2282955); conditions: HepG2 PBREM cis-reporter, Attagene multiplexed transcription; actives raise or lower the signal
How it was run: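 HepG2 cells transiently transfected with multiple cis-regulated reporter transcription units; endogenous factor activity at the PBREM element measured as reporter mRNA 24 h after dosing, via RT-PCR and capillary electrophoresis of fluorescent fragments; bidirectional fitting versus DMSO.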

[11] = ATG_PXRE_CIS: Attagene CIS-FACTORIAL HepG2 Assay for human Pregnane X Receptor Element (PXRE) (AID 2282957); conditions: HepG2 Attagene CIS-FACTORIAL PXRE reporter, mRNA; actives raise or lower the signal
How it was run: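 After a 24 h chemical incubation, total RNA from transfected HepG2 cells was reverse-transcribed and reporter cDNA amplified, FAM-labeled, HpaI-digested and sized by capillary electrophoresis. DMSO served as baseline for bidirectional curve fitting.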

[12] = ATG_PPRE_CIS: Attagene CIS-FACTORIAL HepG2 Assay for human Peroxisome Proliferator-activated Response Element (PPRE) (AID 2282958); conditions: HepG2 PPRE cis-element reporter, Attagene transcription factor profiling; actives raise or lower the signal
How it was run: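 HepG2 cells transiently transfected with multiplexed cis-element reporter units measure endogenous transcription factor activity. After 24 h compound exposure, reporter mRNA is quantified by RT-PCR, 6-FAM labeling, HpaI digestion and capillary electrophoresis; bidirectional fits are made against DMSO baseline.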

[13] = ATG_RORE_CIS: Attagene CIS-FACTORIAL HepG2 Assay for human RAR-related Orphan Receptor Element (RORE) (AID 2282959); conditions: HepG2 Attagene cis-factorial RORE reporter, mRNA; actives raise or lower the signal
How it was run: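 HepG2 cells transiently transfected with multiple cis-element reporter transcription units, exposed to chemical for 24 h. Reporter mRNA quantified by RT-PCR, 6-FAM primer-extension labeling, HpaI digestion and capillary electrophoresis; bidirectional fit versus DMSO baseline.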

[14] = ATG_Sox_CIS: Attagene CIS-FACTORIAL HepG2 Assay for human SRY-box transcription factor (SOX) (AID 2282960); conditions: HepG2 Attagene cis-factorial SOX reporter, mRNA; actives raise or lower the signal
How it was run: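 HepG2 cells transiently transfected with cis-element-driven multiple reporter transcription units, dosed 24 h; reporter mRNA measured by RT-PCR, FAM labelling, HpaI digestion and capillary electrophoresis. Bidirectional fit versus DMSO baseline.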

[15] = target: Transcription factor Sp1 (Homo sapiens) (UniProt P08047); assay: ATG_Sp1_CIS: Attagene CIS-FACTORIAL HepG2 Assay for human Specificity Protein 1 (Sp1) (AID 2282961); conditions: HepG2 Sp1 cis-reporter transcription, actives raise or lower the signal
How it was run: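 HepG2 cells transiently transfected with multiple reporter transcription units driven by cis-regulatory elements; Sp1-responsive reporter mRNA measured 24 h after dosing by RT-PCR and capillary electrophoresis fluorescence, fitted bidirectionally against DMSO baseline.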

[16] = ATG_SREBP_CIS: Attagene CIS-FACTORIAL HepG2 Assay for human Sterol Regulatory Element Binding (SREBP) (AID 2282962); conditions: HepG2 Attagene cis-factorial SREBP reporter, mRNA; actives raise or lower the signal
How it was run: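 Readout: fluorescent reporter-transcript peaks resolved by capillary electrophoresis after RT-PCR. Cells were human HepG2 carrying transfected cis-promoter reporter constructs, dosed for 24 h. Gain or loss of signal was fitted against DMSO controls.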

[17] = target: Signal transducer and activator of transcription 3 (Homo sapiens) (UniProt P40763); assay: ATG_STAT3_CIS: Attagene CIS-FACTORIAL HepG2 Assay for human Signal Transducer and Activator of Transcription 3 (STAT3) (AID 2282963); conditions: HepG2, Attagene cis-factorial STAT3 reporter transcription; actives raise or lower the signal
How it was run: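 Fluorescence intensity of 6-FAM-labelled reporter fragments, separated by capillary electrophoresis after RT-PCR, gave the signal. Cells were HepG2 transfected with cis-element reporter units and treated 24 h; fitting was bidirectional relative to DMSO.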

[18] = ATG_TA_CIS: Attagene CIS-FACTORIAL HepG2 Assay for human TA Basal Promoter (AID 2282964); conditions: HepG2 Attagene CIS-factorial TA basal promoter reporter; actives raise or lower the signal
How it was run: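 Background internal-marker endpoint from a 52-component HepG2 cis-reporter panel. Cells treated 24 h; reporter transcripts quantified via RT-PCR and CE fluorescence against DMSO baseline.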

[19] = target: Paired box protein Pax-6 (Homo sapiens) (UniProt P26367); assay: ATG_Pax6_CIS: Attagene CIS-FACTORIAL HepG2 Assay for human Paired Box 6 (PAX6) (AID 2282956); conditions: HepG2 CIS-FACTORIAL PAX6 reporter transcription, RNA readout; actives raise or lower the signal
How it was run: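 Readout: reporter transcript fluorescence after RT-PCR and capillary electrophoresis. Cells: HepG2, transiently transfected with cis-regulated MRTUs. Exposure 24 h. Gain or loss of signal fitted bidirectionally relative to DMSO.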

Measured: AC50

Sequence of Hypoxia-inducible factor 1-alpha (Homo sapiens) (Q16665 whole entry, looked up): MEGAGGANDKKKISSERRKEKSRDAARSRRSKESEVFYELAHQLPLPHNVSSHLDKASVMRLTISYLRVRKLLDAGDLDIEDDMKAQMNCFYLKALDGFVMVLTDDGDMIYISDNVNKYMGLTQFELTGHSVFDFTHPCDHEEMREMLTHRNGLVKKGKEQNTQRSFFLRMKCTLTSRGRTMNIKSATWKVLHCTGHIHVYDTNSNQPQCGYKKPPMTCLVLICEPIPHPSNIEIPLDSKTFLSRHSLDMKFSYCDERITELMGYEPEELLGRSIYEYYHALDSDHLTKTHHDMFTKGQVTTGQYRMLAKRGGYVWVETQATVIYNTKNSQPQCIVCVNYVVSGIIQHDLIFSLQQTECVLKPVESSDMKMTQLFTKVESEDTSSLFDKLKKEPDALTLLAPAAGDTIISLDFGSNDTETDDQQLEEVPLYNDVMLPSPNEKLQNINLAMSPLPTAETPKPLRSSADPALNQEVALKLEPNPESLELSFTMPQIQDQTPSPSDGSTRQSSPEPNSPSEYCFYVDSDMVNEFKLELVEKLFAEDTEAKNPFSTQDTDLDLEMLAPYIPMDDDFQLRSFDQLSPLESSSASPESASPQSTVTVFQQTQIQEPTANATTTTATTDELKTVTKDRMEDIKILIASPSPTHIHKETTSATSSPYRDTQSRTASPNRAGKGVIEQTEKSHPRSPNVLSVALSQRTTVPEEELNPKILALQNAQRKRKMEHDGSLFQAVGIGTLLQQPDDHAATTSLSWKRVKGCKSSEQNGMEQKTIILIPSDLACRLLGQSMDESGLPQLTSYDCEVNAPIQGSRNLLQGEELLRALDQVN
Sequence of Signal transducer and activator of transcription 3 (Homo sapiens) (P40763 whole entry, looked up, the tested form may be a part): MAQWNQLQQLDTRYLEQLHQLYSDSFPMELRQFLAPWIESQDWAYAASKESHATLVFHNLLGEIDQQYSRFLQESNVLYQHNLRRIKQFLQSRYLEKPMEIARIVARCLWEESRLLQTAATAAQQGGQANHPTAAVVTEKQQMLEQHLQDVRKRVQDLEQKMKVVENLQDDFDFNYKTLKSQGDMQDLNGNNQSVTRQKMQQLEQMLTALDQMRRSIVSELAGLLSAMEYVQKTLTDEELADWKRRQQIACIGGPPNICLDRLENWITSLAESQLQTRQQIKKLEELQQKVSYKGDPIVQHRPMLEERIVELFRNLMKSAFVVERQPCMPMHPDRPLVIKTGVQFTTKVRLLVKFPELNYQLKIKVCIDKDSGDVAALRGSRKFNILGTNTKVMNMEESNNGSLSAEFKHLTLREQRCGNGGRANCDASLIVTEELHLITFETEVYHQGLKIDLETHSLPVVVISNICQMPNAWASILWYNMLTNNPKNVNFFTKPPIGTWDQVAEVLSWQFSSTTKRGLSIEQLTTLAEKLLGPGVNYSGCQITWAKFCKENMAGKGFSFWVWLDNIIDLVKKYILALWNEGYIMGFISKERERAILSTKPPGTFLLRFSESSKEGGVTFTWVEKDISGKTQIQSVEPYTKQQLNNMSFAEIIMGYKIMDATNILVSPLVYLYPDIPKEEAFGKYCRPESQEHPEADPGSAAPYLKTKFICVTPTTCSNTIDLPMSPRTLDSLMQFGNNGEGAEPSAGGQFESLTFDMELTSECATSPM
Sequence of Transcription factor Sp1 (Homo sapiens) (P08047 whole entry, looked up): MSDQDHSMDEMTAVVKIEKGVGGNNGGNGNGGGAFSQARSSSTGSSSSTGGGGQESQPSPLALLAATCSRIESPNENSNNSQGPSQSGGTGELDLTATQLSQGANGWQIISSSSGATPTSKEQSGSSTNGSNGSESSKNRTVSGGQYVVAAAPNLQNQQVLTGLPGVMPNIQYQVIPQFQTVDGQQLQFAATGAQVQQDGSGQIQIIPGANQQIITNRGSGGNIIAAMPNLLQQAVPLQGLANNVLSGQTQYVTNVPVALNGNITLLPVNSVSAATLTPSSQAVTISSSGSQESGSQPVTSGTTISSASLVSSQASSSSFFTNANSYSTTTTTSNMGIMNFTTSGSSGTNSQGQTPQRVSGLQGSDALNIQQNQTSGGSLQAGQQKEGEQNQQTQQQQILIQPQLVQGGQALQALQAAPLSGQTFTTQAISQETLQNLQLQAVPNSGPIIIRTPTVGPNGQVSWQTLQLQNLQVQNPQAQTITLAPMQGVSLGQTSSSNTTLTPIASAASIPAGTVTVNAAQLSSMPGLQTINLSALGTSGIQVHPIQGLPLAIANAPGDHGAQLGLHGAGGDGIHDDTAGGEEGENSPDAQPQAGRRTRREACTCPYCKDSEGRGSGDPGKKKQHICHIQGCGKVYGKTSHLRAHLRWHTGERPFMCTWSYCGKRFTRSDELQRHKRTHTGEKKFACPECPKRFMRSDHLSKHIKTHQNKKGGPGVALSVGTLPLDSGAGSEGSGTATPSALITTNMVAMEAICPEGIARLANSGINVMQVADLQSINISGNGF
Sequence of Hepatocyte nuclear factor 6 (Homo sapiens) (Q9UBC0 whole entry, looked up, the tested form may be a part): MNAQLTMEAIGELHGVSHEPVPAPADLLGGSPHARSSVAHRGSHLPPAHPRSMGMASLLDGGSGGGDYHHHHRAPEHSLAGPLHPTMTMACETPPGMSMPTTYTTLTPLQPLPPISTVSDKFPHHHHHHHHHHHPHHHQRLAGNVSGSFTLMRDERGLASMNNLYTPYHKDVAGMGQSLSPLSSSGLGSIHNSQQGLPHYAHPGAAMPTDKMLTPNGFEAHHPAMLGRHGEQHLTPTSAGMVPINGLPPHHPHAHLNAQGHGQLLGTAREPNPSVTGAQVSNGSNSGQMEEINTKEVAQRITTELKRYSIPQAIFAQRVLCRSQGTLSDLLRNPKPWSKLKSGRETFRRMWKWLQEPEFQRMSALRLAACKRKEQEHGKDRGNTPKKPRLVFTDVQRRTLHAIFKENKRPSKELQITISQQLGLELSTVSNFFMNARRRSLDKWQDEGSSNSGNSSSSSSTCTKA
Sequence of Paired box protein Pax-6 (Homo sapiens) (P26367 whole entry, looked up): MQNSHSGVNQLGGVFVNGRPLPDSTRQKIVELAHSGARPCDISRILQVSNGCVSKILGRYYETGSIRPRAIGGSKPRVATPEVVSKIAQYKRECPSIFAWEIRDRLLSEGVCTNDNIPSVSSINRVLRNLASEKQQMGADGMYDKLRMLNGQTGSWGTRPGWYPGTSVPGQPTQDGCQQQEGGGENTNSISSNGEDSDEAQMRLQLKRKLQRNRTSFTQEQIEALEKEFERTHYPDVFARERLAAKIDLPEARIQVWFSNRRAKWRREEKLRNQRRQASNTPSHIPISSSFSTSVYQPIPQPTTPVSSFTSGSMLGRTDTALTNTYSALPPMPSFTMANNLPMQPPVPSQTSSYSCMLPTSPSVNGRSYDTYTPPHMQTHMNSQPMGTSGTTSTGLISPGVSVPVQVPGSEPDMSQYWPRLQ
Sequence of Heat shock factor protein 1 (Homo sapiens) (Q00613 whole entry, looked up): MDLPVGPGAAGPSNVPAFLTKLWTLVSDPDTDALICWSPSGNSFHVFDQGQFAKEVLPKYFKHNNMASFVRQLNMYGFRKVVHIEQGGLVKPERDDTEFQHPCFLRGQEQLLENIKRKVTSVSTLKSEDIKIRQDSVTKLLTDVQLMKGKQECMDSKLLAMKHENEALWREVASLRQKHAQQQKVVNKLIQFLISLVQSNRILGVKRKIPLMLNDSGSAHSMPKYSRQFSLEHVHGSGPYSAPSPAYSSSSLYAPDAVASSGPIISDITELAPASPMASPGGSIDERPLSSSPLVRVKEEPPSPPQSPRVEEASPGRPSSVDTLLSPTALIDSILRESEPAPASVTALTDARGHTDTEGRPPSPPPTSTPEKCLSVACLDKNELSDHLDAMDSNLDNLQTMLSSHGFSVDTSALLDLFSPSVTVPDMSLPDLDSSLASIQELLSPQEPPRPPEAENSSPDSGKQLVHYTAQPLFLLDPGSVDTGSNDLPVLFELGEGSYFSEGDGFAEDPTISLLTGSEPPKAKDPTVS

COc1ccc(OC)cc1
not listed: [19]
inactive: all other assays above

CC(C)(O)C(=O)c1ccc(OCCO)cc1
not listed: [10]
inactive: all other assays above

c1ccc(Cc2ccccc2)cc1
not listed: [10] | [12]
inactive: all other assays above

CC1(C)CC(=O)CC(C)(C)N1
active: [11] 36.2 µM
not listed: [10] | [14]
inactive: all other assays above

CC(C)(C)C1CCC(O)CC1 (stereo not given)
inactive: all assays above

C=CCOCC(O)CO (stereo not given)
not listed: [12]
inactive: all other assays above

CC(O)COCC(C)O (stereo not given)
not listed: [10] | [13]
inactive: all other assays above

CC/C=C\CCOC(C)OCC (stereo not given)
not listed: [13]
inactive: all other assays above

CC(C)OB(OC(C)C)OC(C)C
not listed: [12]
inactive: all other assays above

C1=COCCC1
not listed: [10] | [18]
inactive: all other assays above

O=C1OC2(c3ccc(O)cc3Oc3cc(O)ccc32)c2ccccc21
active: [11] 0.741 µM
not listed: [10]
inactive: all other assays above

c1ccc(OCCOc2ccccc2)cc1
active: [6] 26.4 µM | [12] 0.0167 µM
not listed: [18]
inactive: all other assays above

Cc1ccncc1
not listed: [7] | [10] | [12] | [13]
inactive: all other assays above

c1coc(CNc2ncnc3nc[nH]c23)c1
active: [11] 44 µM
not listed: [7] | [19]
inactive: all other assays above

CC1(C)[C@H](C=C(Cl)Cl)[C@H]1C(=O)OCc1cccc(Oc2ccccc2)c1
active: [11] 3.1 µM
not listed: [7] | [12] | [13] | [14]
inactive: all other assays above

CCCCCCCCCO
not listed: [7] | [12] | [13] | [19]
inactive: all other assays above

Reference: PubChem BioAssay (EPA / NIEHS)
